Rows were chosen to be rich in hits. Some 1.2% of all compounds tested hit in one or more screens of this group.
RGS16-Gao: RGS16-Galphao interaction regulator (human); bead-based flow cytometry RGS16-Galphao binding, fluorescence; actives lie on both sides; binding response (% of control), % at 10 µM; 220,000 compounds, 0.38% hits;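 further: Galphao activated by GDP with aluminum fluoride before binding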
GSH fluor: GSH bead compound fluorescence profile. GSH beads flow cytometry, compound fluorescence 488/530 nm; hits give high values. fluorescence (KMESF) at 10 µM. 190,000 compounds, 0.25% hits. AID 1776; in the data active means fluorescence above about 89;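 further: glutathione beads carrying GST-tagged Bcl family fusion proteins plus one bare bead set; values are compound well signal with DMSO vehicle wells as background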
RGS7-Gao reg: regulators of human RGS7-Galphao interaction; binding response (% of control), % at 10 µM; AID 1439; 220,000 compounds, 0.35% hits; P09471; Multiplexed bead flow cytometry, RGS7-Galphao binding; actives lie on both sides; in the data active means binding response below about 49% or above about 150%; inconclusive means no clear call, values can overlap the other calls; inactive means in between;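 further: fluorescent Galphao held in activated GDP-AlF4 state binding bead-coupled RGS7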
Target sequence (P09471 whole entry, looked up): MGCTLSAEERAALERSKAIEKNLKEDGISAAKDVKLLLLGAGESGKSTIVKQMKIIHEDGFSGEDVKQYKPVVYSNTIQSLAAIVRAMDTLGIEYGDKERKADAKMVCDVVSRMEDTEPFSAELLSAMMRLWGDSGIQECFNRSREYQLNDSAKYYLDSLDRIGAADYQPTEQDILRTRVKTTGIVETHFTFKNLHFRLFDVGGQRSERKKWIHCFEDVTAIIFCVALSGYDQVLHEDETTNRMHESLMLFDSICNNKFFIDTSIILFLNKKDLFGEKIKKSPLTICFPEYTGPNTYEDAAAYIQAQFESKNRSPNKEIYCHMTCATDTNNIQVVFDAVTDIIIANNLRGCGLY
RGS4-Gao reg: modulates binding of RGS4 to human Galphao. Multiplexed bead flow cytometry; actives lie on both sides. 220,000 compounds, 0.33% hits. binding response (% of control), % at 10 µM; in the data active means binding response below about 49% or above about 150%; inactive means in between;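 further: fluorescent Galphao activated with aluminum fluoride binding bead-coupled RGS4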
Avidin bead fluor: avidin bead compound fluorescence profile; fluorescence (KMESF) at 10 µM; Avidin beads, compound fluorescence 488/530 nm, flow cytometry; hits give high values; 220,000 compounds, 0.38% hits; AID 1775; in the data active means fluorescence above about 47
RGS8-Gao: human RGS8-Galphao interaction regulation | multiplexed bead flow cytometry, RGS8-Galphao binding; actives lie on both sides | 220,000 compounds, 0.34% hits | AID 1423 | P09471 | response (percent of control binding), % at 10 µM; in the data active means response below about 60% or above about 140%; inactive means in between;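 further: Galphao activated as the GDP aluminium fluoride complex binding bead-coupled RGS8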
RGS-Gao: modulates binding between human RGS4 and Galphao; RGS4–Galpha-o binding response, % at 10 µM; shares compounds with RGS16-Gao; multiplexed bead flow cytometry, RGS–Galpha-o binding; 1,600 compounds, 99% hits;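 further: fluorescently labeled Galpha-o bound to GDP with aluminium fluoride binding biotinylated RGS beads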
Target sequence (P09471 whole entry, looked up): as above
Target sequence (P49798 whole entry, looked up): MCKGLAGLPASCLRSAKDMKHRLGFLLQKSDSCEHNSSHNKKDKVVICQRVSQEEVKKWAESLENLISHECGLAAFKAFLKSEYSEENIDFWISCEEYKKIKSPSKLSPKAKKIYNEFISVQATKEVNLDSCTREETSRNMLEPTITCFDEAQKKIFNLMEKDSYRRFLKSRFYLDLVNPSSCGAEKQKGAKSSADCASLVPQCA
Biotin-avidin: biotin-avidin bead binding disruption counter-screen. shares compounds with RGS16-Gao. streptavidin beads, fluorescein-biotin binding, flow cytometry. inhibition, % at 10 µM. 1,700 tested, under 10 active. AID 1783;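 active means inhibition above 50%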;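 further: median green fluorescence of gated singlet beads compared with DMSO control wells; 0% = DMSO wells and 100% = complete loss of bead fluorescence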
RGS8-Gao single: confirmation of regulators of human RGS8-Galphao interaction; shares compounds with RGS16-Gao; bead-based flow cytometry RGS8-Galphao binding, fluorescence; actives lie on both sides; binding response (% of control), % at 10 µM; 1,700 compounds, 3% hits; AID 1836; in the data active means binding response below about 72% or above about 130%; inactive means in between;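 further: Galphao activated as GDP AlF4 complex before binding bead RGS8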
RGS7-Gao single: RGS7-Galphao interaction regulation, single point confirmation | shares compounds with RGS16-Gao | bead-based flow cytometry RGS7-Galphao binding; actives lie on both sides | response (percent of control binding), % at 10 µM | 1,700 compounds, 7.8% hits | AID 1837; in the data active means response below about 75% or above about 130%; inactive means in between;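 further: fluorescent Galphao activated with GDP and aluminum fluoride binding bead-coupled RGS7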
RGS16-Gao single: confirmation of regulators of human RGS16-Galphao interaction; shares compounds with RGS16-Gao; bead-based flow cytometry, RGS16-Galphao binding; actives lie on both sides; response (% of control binding), % at 10 µM; 1,700 compounds, 4% hits; in the data active means response below about 74% or above about 130%; inactive means in between;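 further: Galphao activated as the GDP aluminium fluoride complex binding bead-coupled RGS16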
RGS4-Gao single: confirmation of regulators of human RGS4-Galphao interaction. shares compounds with RGS16-Gao. RGS4-Galphao binding, multiplexed bead flow cytometry; actives lie on both sides. binding response (% of control), % at 10 µM. 1,700 compounds, 4% hits; in the data active means binding response below about 74% or above about 130%; inactive means in between
RGS19-Gao conf: RGS19-Galphao interaction regulation, single point confirmation; bead-based flow cytometry RGS19-Galphao binding; actives lie on both sides; 1,700 compounds, 5% hits; shares compounds with RGS16-Gao; response (percent of control binding), % at 10 µM; in the data active means response below about 50% or above about 160%; inactive means in between;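 further: 100% = no compound control and 0% = blank background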
Starred values were filed as active, the others as inactive; i = inactive; ? = inconclusive; . = no result given; [ ] = another dose, or the depositor's remark. Unless noted, how the calls were made is not given here.

SMILES	RGS16-Gao	GSH fluor	RGS7-Gao reg	RGS4-Gao reg	Avidin bead fluor	RGS8-Gao	RGS-Gao	Biotin-avidin	RGS8-Gao single	RGS7-Gao single	RGS16-Gao single	RGS4-Gao single	RGS19-Gao conf
CC(=O)NCC(=O)OCC(=O)c1ccc(Br)cc1	96	6	96	98	15	99	.	.	.	.	.	.	.
Cc1cc([N+](=O)[O-])nn1CC(=O)NCCCn1ccnc1	133	20	269*[activator]	147	103*	122	147*	-2	102	80	89	90	61
CCCc1[nH]nc2c1C1(CCN(C(=O)OCc3ccccc3)CC1)C(C#N)=C(N)O2	17	39	95	94	6	93	.	.	.	.	.	.	.
Cc1cc(C)c(C#N)c(SCC(=O)Nc2ccccc2C)n1	29	26	102	101	5	96	.	.	.	.	.	.	.
CCN(CC)CCCNC(=O)C1c2cc(OC)c(OC)cc2C(=O)N(C)C1c1cccs1 (stereo not drawn)	454	33	130	153*[activator]	12	153*[activator]	.	-1	105	98	110	103	103
CCCCN(C)C(=O)Cn1cnc2sc(C)cc2c1=O	114	21	155*[activator]	109	110*	98	109*	.	.	.	.	.	.
O=C(c1ccco1)N1CCN(S(=O)(=O)c2ccc(Cl)s2)CC1	.	17	.	.	.	.	.	1	98	98	98	95	94
O=S(=O)(c1ccc(F)cc1)N1CCN(c2ncnc3c2cnn3-c2ccccc2)CC1	301	14	122	129	13	142*[activator]	129*	0	96	89	95	95	107
NC(=O)c1cc(Cc2ccccc2)sc1NC(=O)c1ccco1	98	7	111	99	8	97	.	.	.	.	.	.	.
O=C(CNC(=O)c1cccs1)N/N=C/c1c[nH]c2ccccc12	-4.2*	8	2.4*	2.8*	-1	6.0*	.	0	105	100	109	103	94
CCOCCN(C(=O)c1ccccc1Cl)c1cccc(C)c1C	153	.	?	165*[activator]	85*	102	.	0	100	99	99	98	88
CCc1ccc(S(=O)(=O)/N=C2/C=C(Sc3ncn[nH]3)C(=O)c3ccccc32)cc1	24*	21	84	92	7	63	92*	.	.	.	.	.	.
Cc1c(NC(=O)c2cccs2)cccc1C(=O)O	89	28	90	92	18	101	.	.	.	.	.	.	.
Cc1ccc(NC(=O)c2ccc(OC(=O)COc3ccc(Cl)c(C)c3)cc2)cc1	45	7	99	88	1	79	.	.	.	.	.	.	.
O=C(COC(=O)/C=C/c1cccs1)Nc1ccccc1Cl	101	8	100	98	22	100	.	.	.	.	.	.	.
CC(C(=O)Nc1cccc(S(=O)(=O)N2CCOCC2)c1)N1CCN(C/C=C/c2ccccc2)CC1 (stereo not drawn)	102	10	103	101	22	100	.	.	.	.	.	.	.
NC(=O)CSc1nnc(-c2ccco2)n1N	.	38	.	.	.	.	.	0	101	98	97	98	101
CSCCC(N=Cc1c(O)n(-c2ccc(F)cc2)c(=O)[nH]c1=O)C(=O)O (stereo not drawn)	108	4	101	107	8	102	.	.	.	.	.	.	.
COC(=O)c1cc(C(=O)NCCC(C)C)cc([N+](=O)[O-])c1	101	10	101	99	10	100	.	.	.	.	.	.	.
Cc1ccc(C(=O)c2cc([N+](=O)[O-])ccc2N2CCOCC2)cc1	21*	7	89	92	6	85	92*	5	101	99	99	99	104
CC(=O)Nc1ccc(S(=O)(=O)NNC(=O)c2ccc(S(=O)(=O)N3CCCCC3)cc2)cc1	20*	22	99	98	8	88	98*	0	93	92	90	92	82
Cc1cc(Oc2ccccc2)nc(-c2ccccc2)n1	104	38	100	105	12	104	.	.	.	.	.	.	.
Clc1cc2cccnc2c2ccccc12	i	10	-24*	-47*	-4	3.0*	.	-1	98	102	100	102	96
CCOC(=O)c1c(C)[nH]c(C(=O)COC(=O)c2ccccn2)c1C	101	17	105	99	12	102	.	.	.	.	.	.	.
COc1ccc(-c2nc(-n3c(C)c(C(C)=O)c(C(C)=O)c3C)sc2C)cc1	40	20	44*	47*	3	56*	.	-1	102	104	101	105	98
CCOC(=O)/C(C#N)=N/Nc1c(C)n(C)n(-c2ccccc2)c1=O	101	11	103	102	9	103	.	.	.	.	.	.	.
Cc1ccc2nc(-c3ccc(NC(=O)CNC4CC4)cc3)sc2c1	83	21	217*[activator]	108	101*	91	108*	0	98	95	97	97	91
O=C(CCl)NC(=O)NC12CC3CC(CC(C3)C1)C2	111	7	189*[activator]	130	145*	104	130*	0	101	63*	84	79	54
Cc1cc(C)c2[nH]c(O)c(N=NC3=NC(=O)CS3)c2c1	270*[activator]	.	?	283*[activator]	124*	116	.	0	100	95	100	97	120
Cc1c(Cl)cccc1NC(=O)Nc1ccc(C(N)=O)cc1	105	11	98	102	18	104	.	.	.	.	.	.	.

Bioassay records as filed in PubChem.
